Results filed as inconclusive are left out. Entries that show only a call come without a potency. Activity calls are given as the source filed them. The call rests on the fitted dose curve; in most records, active means well fitted inhibition curve with a large enough effect; inconclusive means small, poorly fitted or top-dose-only effect; inactive means flat fitted curve, though single readings scatter.

This assay concerns the target Aldehyde dehydrogenase, mitochondrial (Homo sapiens) (UniProt P05091). In words: qHTS for Inhibitors of the Aldehyde Dehydrogenase Family (ALDH2) Primary screen (AID 2061308). Further: nearly all actives have a fitted effect of over 55% in size. The settings on record: ALDH2 enzyme inhibition qHTS, 1536-well; series mostly up to 56 µM.
Regarding `CC(C)(C)c1ccc(C(=O)NCC(=O)OC(C(=O)Nc2cc(C(F)(F)F)ccc2Cl)c2ccccc2)cc1` (stereo not given), the Potency result was “inactive”. As to `CC1(C)CCc2cc(S(=O)(=O)N3CCN(S(=O)(=O)c4c(F)cccc4F)CC3)ccc2O1`, the Potency result is “inactive”. The value for `FC(F)(F)c1cccc(N2CCN(C(=S)Nc3cccnc3)CC2)c1` was “inactive”. `O=C(Nc1nnc(-c2ccncc2)s1)Oc1ccc2ccccc2c1`: the Potency result is “inactive”.

As for `N#Cc1ccc(NS(=O)(=O)c2ccc(NC(=O)Cc3ccc(Cl)c(Cl)c3)cc2)cc1`, the Potency result is “inactive”. With `O=S(=O)(c1c(F)cccc1F)C1CCN(S(=O)(=O)c2ccc3c(c2)OCCO3)CC1`, the Potency entry is “inactive”.

`CC(=O)Nc1sc2c(c1C(=O)O)CCNC2`: the Potency result is “inactive”. The value for `Cc1ccc(S(=O)(=O)N2CCN(c3nc(-c4ccco4)nc4ccccc34)CC2)cc1` was “inactive”.

In the case of `CCCn1c(-c2ccc(F)cc2)nc2c(N3CCC(N(C)C)C3)nc(C)nc21` (stereo not given), the Potency result is “inactive”. As to `COc1ccc(C(=O)Nc2nc(-c3ccccc3)cs2)c(NS(=O)(=O)c2ccc(C)cc2)c1`, the Potency entry was “inactive”. `Cc1ccc(S(=O)(=O)Nc2cccc(C(=O)Nc3nc(-c4ccccc4)cs3)c2)cc1`: the Potency entry was “inactive”.

As to `CC(=O)c1ccc(N2CCN(S(=O)(=O)c3ccc4c(c3)CCC(=O)N4)CC2)cc1`, the Potency result was “inactive”. `O=C(Nc1cccc(C(F)(F)F)c1)c1cccs1`: the Potency result was “inactive”.

Turning to `C#CCCC(=O)Nc1sc2c(c1-c1nc3ccccc3s1)CCN(C(C)C)C2`, the Potency entry was “inactive”. The value for `CCC(=O)NC(c1cccs1)c1cc(Cl)c2cccnc2c1O` (stereo not given) was “inactive”; that for `Brc1ccc(-c2csc(N3CCCCC3)n2)cc1` was “inactive”; that for `O=C1CCc2cc([S+](=O)([O-])NC3CCOCC3)ccc2N1` was “inactive”. Consider `COC(=O)c1sc2c(c1-c1nc3ccccc3s1)CCNC2`, for which the Potency entry was “inactive”.

Turning to `COc1ccc(NC(=O)c2[nH]c(C)c(C(C)=O)c2C)cc1[S+](=O)([O-])Nc1ccccc1C#N`, the Potency entry is “inactive”. The result for `O=c1[nH]c2ccc(S(=O)(=O)N3CCN(S(=O)(=O)c4c(F)cccc4F)CC3)cc2[nH]c1=O` reads “inactive”; that for `Cc1ccc(S(=O)(=O)Nc2cnccc2C(=O)Nc2ccc(-c3nn[nH]n3)cc2)cc1`, “inactive”. The result for `Cc1cc(NC(=O)Nc2nnc(-c3cccnc3)s2)ccc1F` reads “inactive”; that for `Cc1cc(C)nc(NC(=S)N2CCN(c3nccc4ccsc34)CC2)c1`, “inactive”; that for `C[C@@H]1O[C@@H](O[C@@H]2[C@@H](O)[C@H](O[C@H]3CC[C@@]4(C)C(CC[C@]5(C)C4CC=C4[C@@H]6CC(C)(C)CC[C@]6(C(=O)O[C@@H]6O[C@H](CO)[C@@H](O)[C@H](O)[C@H]6O)CC[C@]45C)C3(C)C)O[C@H](C(=O)O)[C@H]2O)[C@H](O)[C@H](O)[C@H]1O` (stereo not given in full), “inactive”. Regarding `CC(=O)Nc1oc(-c2cccc3ccccc23)nc1C#N`, the Potency entry is “inactive”. For `CCOc1ccccc1-c1nnc2n1N=C(c1ccc(OC)c(OC)c1)CS2`, the Potency entry is “inactive”.

As for `COc1ccccc1C1=Nn2c(nnc2-c2cccc(OC)c2OC)SC1`, the Potency entry is “inactive”. The value for `O=C(NCCc1nc2ccccc2[nH]1)C1CCCCC1` was “inactive”; that for `Fc1cc(Nc2nc(-c3ccncc3)nc3ccccc23)ccc1-c1cccnc1` was “inactive”. The result for `O=C(OCC#CCSc1nnc(-c2cccc3ccccc23)o1)C1CCCC1` reads “inactive”.

On to `c1ccc(C2Nc3cccc4cccc(c34)N2)cc1`, for which the Potency result was “inactive”. With `O=C(Nc1ccc(Cl)c(C(F)(F)F)c1)Nc1nnc(-c2ccncc2)s1`, the Potency result is “inactive”.

Consider `COc1ccccc1C1N=C(Nc2nc3ccccc3o2)NC2=C1C(=O)CCC2` (stereo not given), for which the Potency entry was “inactive”. The value for `N#CC1=C(NC=NCc2ccccc2)Oc2ccc3ccccc3c2C1c1ccccc1` (stereo not given) was “inactive”; that for `CCNC(=O)c1ccc(-c2ccc3ncnc(NCc4nc(C)cs4)c3c2)o1` was “inactive”. With `CCOc1ccc(C(C)CNC(=O)c2cc3sccc3n2Cc2ccccc2)cc1OCC` (stereo not given), the Potency result was “inactive”. The value for `O=C(Nc1nc(-c2ccccc2)cs1)c1ccncc1NS(=O)(=O)c1cccc2cccnc12` was “inactive”; that for `C[C@@H]1CC[C@]2(C)C(C[C@@H](O)[C@H](O)[C@]23CO3)[C@@]1(C)CCc1ccoc1` (stereo not given in full) was “inactive”.

In the case of `CCCn1c(C)nc2c(NC(C)CN(C)C)nc(C)nc21` (stereo not given), the Potency result is “inactive”. As to `O=S1(=O)N=C(Oc2ccccc2-c2ccccc2)c2ccccc21`, the Potency entry was “inactive”.

Values taken from PubChem BioAssay (NCATS).
